# Measured values from PubChem BioAssay (EPA / NIEHS).
# Calls of active or inactive are those of the source. How the source made its calls: active means hit-call score of the fitted dose curve at least 0.9, where 1 is the maximum; inactive means score below 0.9.
# Assay: BSK_LPS_SRB: Viability Assessment in the BioMAP Diversity Plus: LPS Assay (AID 2283079);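 further: measured one day after compound addition; fitted in both directions against DMSO so loss or gain of signal counts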
# Conditions: primary human HUVEC with PBMC
# Method: BSK_LPS is a cell-based, multiplexed-readout assay that uses umbilical vein endothelium and peripheral blood mononuclear cells, a human vascular primary cell co-culture, with measurements taken at 24 hours after chemical dosing in a 96-well plate.BSK_LPS_SRB is an assay component measured in the BSK_LPS assay. It measures 0.1% sulforhodamine related to cell death using Sulforhodamine staining technology.Data from the assay component BSK_LPS_SRB was analyzed into 1 assay endpoint. This assay endpoint, BSK_LPS_SRB, was analyzed with bidirectional fitting relative to DMSO as the negative control and baseline of activity. Using a type of viability reporter, gain or loss-of-signal activity can be used to understand changes in the signaling. Furthermore, this assay endpoint can be referred to as a primary readout, because this assay has produced multiple assay endpoints where this one serves a signaling function. To generalize the intended target to other relatable targets, this assay endpoint is annotated to the cell morphology intended target family, where the subfamily is cell conformation.
# The levels of cell surface (or secreted, indicated by the prefix "s") biomarker endpoints were measured by ELISA. Overt cytotoxicity to cells in confluent adherent cultures (all systems other than the BT system) was assessed by measuring total protein levels using sulforhodamine B (SRB) staining in parallel cultures at the time of biomarker measurements, indicated as SRB endpoints. For proliferation assays for adherent cell types, individual cell types are cultured at sub-confluence and relative cell numbers quantified by SRB staining at time points optimized for each system (48 h: 3C and CASM3C systems; 72 h: BT and HDF3CGF systems; 96 h: SAg system). SRB was performed by staining cells with 0.1% SRB after fixation with 10% TCA and reading wells at 560 nm.Viability and proliferation of PBMC (T cells) was quantified by Alamar Blue reduction for the SAg and BT systems. For PBMC viability (referred to as PBMC Cytotoxicity within the assay endpoint names), cells were plated (75,000/well in a 96-well plate) and then chemical samples added for 1 h before addition of activators, SEB and TSST-1 (20 ng/mL final concentration each). Cells were incubated for 90 h. Then, Alamar Blue (20 uL/well) (Invitrogen, Cat DAL1100) was added for 6 h, and the plates were read with a fluorescence microplate reader at 546/580 nm (excitation/emission). For PBMC proliferation, cells were plated and activated as above but incubated for only 16 h prior to addition of Alamar Blue. Plates were read after 6 h.
SMILES,outcome,AC50
Cc1ncc([C@@H](CCCCCCc2ccc3c(n2)NCCC3)CC(=O)O)cn1,inactive,–
Cc1ccc(S(=O)(=O)NC(=O)NN2CCCCCC2)cc1,inactive,–
CCCc1ccccc1,inactive,–
CCOc1ccc2[nH]cc(C(=O)NCc3ccccc3)c(=O)c2n1,inactive,–
OC(O)(C(F)C(O)(O)C(F)(F)F)C(F)(F)F,inactive,–
c1ccc2ncccc2c1,inactive,–
Cn1cc[nH]c1=S,inactive,–
NC(=O)NN=Cc1ccc([N+](=O)[O-])o1,inactive,–
CCCCN1C(=O)[C@@H]([C@H](O)C2CCCCC2)NC(=O)C12CCN(Cc1ccc(Oc3ccc(C(=O)O)cc3)cc1)CC2,inactive,–
Cn1c(=O)c2[nH]cnc2n(C)c1=O,inactive,–
O=S1(=O)CCCO1,inactive,–
COc1cc(C(C)C)c2c(c1)S(=O)(=O)N(COc1cc(=O)n3cccc(OCCN4CCCCC4)c3n1)C2=O,inactive,–
FC(F)=C(F)C(F)(F)C(F)(F)C(F)(F)C(F)(F)C(F)(F)C(F)(F)F,inactive,–
COCc1nnc(-c2ccc[n+]([O-])c2)n1-c1c(Cl)c(Cl)cc2[nH]c(=O)c(=O)[nH]c12,inactive,–
OC(Cn1cncn1)(Cn1cncn1)c1ccc(F)cc1F,inactive,–
Cc1nccn1-c1ccc(Sc2cccc(C3(C(N)=O)CCOCC3)c2)cc1,inactive,–
CC(C)C(=O)Nc1ccc([N+](=O)[O-])c(C(F)(F)F)c1,inactive,–
O=c1[nH]cnc2c1ncn2[C@H]1CC[C@@H](CO)O1,inactive,–
O=C(O)c1ccc2c(c1)nc(C(=O)NC1CCN(C3CC3)CC1)n2Cc1cc(-c2ccc(Cl)s2)on1,inactive,–
OCCOCCOCCO,inactive,–

SMILES,outcome,AC50
FC(F)(F)C(F)(F)C(F)(F)C(F)(F)C(F)(F)C(F)(F)I,inactive,–
OCc1c[nH]c2ccccc12,inactive,–
CC(C)CCCCCCOC(=O)C1CCCCC1C(=O)OCCCCCCC(C)C (stereo not given),inactive,–
COS(C)(=O)=O,inactive,–
C[Si](C)(C)C(F)(F)C(F)(F)C(F)(F)F,inactive,–
CCc1ccc(O)c(C(C)(C)C)c1,–,32 µM (active)
O=C1CN(N=Cc2ccc([N+](=O)[O-])o2)C(=O)N1,inactive,–
OC[C@H]1O[C@@H]2O[C@H]3[C@H](O)[C@@H](O)[C@@H](O[C@H]4[C@H](O)[C@@H](O)[C@@H](O[C@H]5[C@H](O)[C@@H](O)[C@@H](O[C@H]6[C@H](O)[C@@H](O)[C@@H](O[C@H]7[C@H](O)[C@@H](O)[C@@H](O[C@H]1[C@H](O)[C@H]2O)O[C@@H]7CO)O[C@@H]6CO)O[C@@H]5CO)O[C@@H]4CO)O[C@@H]3CO,inactive,–
COc1cc2c(c(OC)c1OC)-c1ccc(OC)c(=O)cc1[C@@H](NC(C)=O)CC2,–,0.245 µM (active)
CCn1nc(C)c2c1C(=O)NCC(c1ccc(O)cc1)=N2,inactive,–
CC[C@H](C)C(=O)O[C@H]1C[C@H](O)C=C2C=C[C@H](C)[C@H](CC[C@@H](O)C[C@@H](O)CC(=O)O)[C@H]21,inactive,–
CCN(CC)C(=S)SSC(=S)N(CC)CC,–,31.1 µM (active)
OCC(CO)(CO)CO,inactive,–
CCc1cccc(CC)c1N,inactive,–
O=C(O)[C@H](O)[C@@H](O)C(=O)O,inactive,–
CCCCCCCCCCCCCCO,–,30.7 µM (active)
C=CN1CCCC1=O,inactive,–
OC[C@H]1O[C@@](CO)(O[C@H]2O[C@H](CO)[C@@H](O)[C@H](O)[C@H]2O)[C@@H](O)[C@@H]1O,inactive,–
O=S(=O)(O)c1ccc(N=Nc2c(O)ccc3cc(S(=O)(=O)O)ccc23)cc1,inactive,–
FC(F)(F)COC(OCC(F)(F)F)OCC(F)(F)F,inactive,–
